PubChem BioAssay (NCI)
Compounds without any hit were thinned out: in the full panel of roughly 83,000, 20% have a hit.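 Activity criterion: percent growth below 10, measured after cells in 96-well plates were exposed to a single compound concentration for 48 hours.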 Activity calls are given as the source filed them.

The compounds below were run on MDA-MB-435 melanoma (assay: NCI-60 one-dose screen, 48 h (100 = growth as untreated, 0 = no growth, -100 = all killed)). Details: 10 µM unless noted.

SMILES | growth
O=S1(=O)C=C(c2ccccc2)C(c2ccccc2)=C1 | 25.4% (inactive)
CCN1C(=O)N(CC)C2C1NN=c1s/c(=C\c3cnc(C)n3C)c(=O)n12 (centres undefined) | -69.1% (active)
CC(=O)O[C@H]1C[C@@H]2C(C)(C)C(=O)CC[C@@]2(C)c2ccc(C(C)C)cc21 | 100% (inactive)
Cc1ccc2c(=O)cc(C(=O)Nc3sc4c(c3C(=O)NCc3cccnc3)CCCC4)oc2c1C | 101% (inactive)

These compounds were tested on SW-620 colon in the same assay as above. Details: 10 µM unless noted.

SMILES | growth
[2H]C([2H])([2H])Oc1ccc(F)cc1/C=C/C(=O)/C=C(O)/C=C/c1cc(F)ccc1OC([2H])([2H])[2H] | 102% (inactive)
C=CC(=O)Nc1ccc(Nc2nccc(-c3ccc(N4CCCC4)c(C#N)c3)n2)cc1 | 3% (active)
N#CC1=C(N)Oc2ccc3ccccc3c2C1c1ccc([N+](=O)[O-])cc1 (centres undefined) | 100% (inactive)
CCOC(=O)c1nn(CC(O)c2ccccc2)c(NC(=O)Nc2cccc(F)c2)c1C (centres undefined) | 95.9% (inactive)
Nn1c(=O)c(=O)[nH]c2c(cnn2-c2ccccc2)c1=O | 110% (inactive)
O=[N+]([O-])c1cc(NS(=O)(=O)c2ccccc2)ccc1NS(=O)(=O)c1ccccc1 | 84.4% (inactive)
C=C1C(=O)O[C@H]2[C@H]1CC/C(COC(=O)NCc1ccc(Cn3c(=O)sn(-c4ccc(C#N)cc4)c3=O)cc1)=C\CC[C@@]1(C)O[C@@H]21 | 24.1% (inactive)
Cc1nc2c(c(=O)[nH]1)C(c1ccccc1)c1ccc3ccccc3c1O2 (centres undefined) | 20.9% (inactive)
COC1=C(C)C(=O)N2[C@@H]1[C@H](c1ccccc1)OC21C=CC(=O)C=C1 | -36% (active)
COc1cccc(CCNc2ncnc3c2ncn3Cc2nnc3c4ccccc4c(Cl)nn23)c1 | 57.4% (inactive)
Fc1ccc(Cn2cc(CSc3nc4ccccc4o3)nn2)cc1 | 101% (inactive)
CC(=O)ON1CCCC(P(=O)(OCCSC(=O)C(C)(C)C)OCCSC(=O)C(C)(C)C)C1=O (centres undefined) | 30.9% (inactive)
O=c1cc(-c2ccccc2)[nH]c2ncc(-c3ccc(F)cc3)n12 | 40.3% (inactive)
COC(=O)c1ccc(NC(=O)Nc2ccc(C(=O)OC)cc2)cc1 | 112% (inactive)
N#C/C(=C\c1ccc(-c2cccc(C(F)(F)F)c2)o1)c1ccccc1 | 92.3% (inactive)
COc1ccc2cc(-c3ccnc4c(N=Nc5ccc(Cl)cc5)c(N)nn34)ccc2c1 | 101% (inactive)
O=C(Cc1ccc(NC(=O)c2cccc(Cl)c2)cc1)NCc1ccccc1 | 25.3% (inactive)
CCS/C(Nc1ccccc1)=C(\C#N)C(=O)Nc1ccc(OC)cc1 | 18% (inactive)
CC[N+]1(CC)CC[N+]2(CCCC(C)CC2)CC1 (centres undefined) | 103% (inactive)
COc1ccc(C(=O)/C=C/c2ccc(Cl)cc2)cc1S(=O)(=O)Nc1c(N)nc(SC)[nH]c1=O | 7.52% (active)

SMILES | growth
C=C1C(=O)O[C@H]2[C@H]1CC/C(COC(=O)/C=C/C(=O)OC/C1=C/CC[C@@]3(C)O[C@H]3[C@H]3OC(=O)C(=C)[C@@H]3CC1)=C\CC[C@@]1(C)O[C@@H]21 | 6.25% (active)
O=C1/C(=C\c2cccc3nccnc23)SC(=S)N1CCc1ccc(O)cc1 | 101% (inactive)
O=S(=O)(NCCNc1nccc(-c2c(-c3ccc(F)c(O)c3)nc3sccn23)n1)c1ccc(F)cc1 | 29.5% (inactive)
CC/C=C\C[C@H](O)C/C=C1/C(=O)C=C[C@@H]1C/C=C\CCCC(=O)O | 49.6% (inactive)
O=C1/C=C/[C@@H](O)[C@@H]2C[C@@H](O)C[C@H]2/C=C/CCC[C@H](CCO)O1 | -46% (active)
COc1cc(-c2nc3sccn3c2-c2ccnc(NCCNS(=O)(=O)c3ccc(Cl)cc3)n2)ccc1F | 50.6% (inactive)
C#Cc1cccc(Nc2nc(C)nc3cc(NC(=O)CCl)ccc23)c1 | -63.6% (active)
O=C(NNC(=O)c1ccc(NC(=O)c2ccccn2)cc1)Nc1ccc2ccccc2c1 | 116% (inactive)
CC1(C)C(N)=Nc2cc(OCCCN3Cc4ccccc4C3)c(OCC3CC3)cc21 | 87.8% (inactive)
CN(CCC(=O)c1ccccc1)CCC(=O)c1ccccc1 | 99.8% (inactive)
CCSc1oc(C)nc1[P+](c1ccccc1)(c1ccccc1)c1ccccc1 | 32.9% (inactive)
C=CCC(CCCC)(C(=O)OCC)C(=O)OCC | 114% (inactive)
Fc1cccc(-c2ccc3c(c2)C2(CCNCC2)CN3)c1 | 106% (inactive)
CN(C)S(=O)(=O)Oc1ccc(-c2sc3cc(OS(=O)(=O)N(C)C)ccc3c2C(=O)c2ccc(OCCN3CCCCC3)cc2)cc1 | 30.5% (inactive)
COc1cc2c(cc1OCCCCN1CCN(C(=S)SCCC(C#N)(c3ccccc3)c3ccccc3)CC1)N=C[C@@H]1CCCN1C2=O | -95.6% (active)
CC(C)(C)n1cc(-c2ccnc(NCCNS(=O)(=O)c3ccc(O)cc3)c2)c(-c2cccc(O)c2)n1 | 103% (inactive)
O=S1(=O)C=C(c2ccccc2)C(c2ccccc2)=C1 | -82.9% (active)
CCN1C(=O)N(CC)C2C1NN=c1s/c(=C\c3cnc(C)n3C)c(=O)n12 (centres undefined) | 9.38% (active)
CC(=O)O[C@H]1C[C@@H]2C(C)(C)C(=O)CC[C@@]2(C)c2ccc(C(C)C)cc21 | 104% (inactive)
Cc1ccc2c(=O)cc(C(=O)Nc3sc4c(c3C(=O)NCc3cccnc3)CCCC4)oc2c1C | 101% (inactive)
